The whole screen tested about 330,000 compounds, of which about 4,600 (1.4%) were called active. The entries come from a sample that favours actives as a whole. Unmarked numbers belong to inactive results.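 Rule for the calls: active = inhibition of 40% or more at the single tested concentration; inactive = the rest.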
Experiment: wild-type TIM10 yeast growth inhibition – luminescence, uHTS, counter-screen for tim10-1 yeast inhibitor project, primary screen (AID 463195);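 note: wild-type TIM10 isogenic control strain grown at permissive 25 °C; 0% = DMSO yeast wells and 100% = minimal medium wells without yeast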
Settings: S. cerevisiae TIM10 strain growth, BacTiter-Glo luminescence, 24 h; at 10 µM; stronger effect = higher value
For `COc1ccc2oc(=O)cc(CN3CCOCC3)c2c1`, the inhibition was -8.83%.
With `COCCN1C(=O)c2oc3c(C)cc(C)cc3c(=O)c2C1c1cccc(O)c1` (stereo unspecified) the inhibition was -2.19%.
`O=C(CN1CCCCC1)NC(=O)Nc1ccccc1F` showed an inhibition of -12.6%.
Work on `Cc1ccc(CNC(=O)c2cccc3c2C(=O)c2ccc(N4CCC(C)CC4)cc2S3(=O)=O)cc1` yielded an inhibition of 4.75%.
In the case of `O=C(OCC(=O)N1CCN(c2ccccc2)CC1)c1ccc([N+](=O)[O-])s1`, the inhibition is reported as -16.2%.
`CCCOCC(O)CC(CC)C(=O)NNC(=S)Nc1ccccc1` (stereo unspecified) showed an inhibition of 7.95%.
In the case of `Oc1ccc(/C=N/N(Cc2ccccc2)c2ccccc2)cc1`, the inhibition is reported as 46% (active).
In the case of `O=C(CCCN1CCc2[nH]c3ccc(F)cc3c2C1)c1ccc(F)cc1`, the inhibition is reported as 14.8%.
In the case of `O=C1/C(=C/c2cccs2)CCC1C1CCCC1` (stereo unspecified), the inhibition is reported as -11.5%.
`Cc1ccc(N2C(=O)C3C4C=CC(CC4)C3C2=O)cc1Br` (stereo unspecified) showed an inhibition of 0.46%.
For `CCSC1=C(C#N)C(=O)n2c1cc1c2CCCC1`, the inhibition was 63% (active).
With `COc1ccc2c(c1)cc1n2CCN=C1NN` the inhibition was 76.6% (active).
With `O=C(Nc1cccc(S(=O)(=O)N2CCCC2)c1)c1cncc(Br)c1` the inhibition was 97% (active).
`Cc1ccccc1C(=O)NC(=S)Nc1ccc(N2CCN(C(=O)c3ccccc3)CC2)cc1` gave an inhibition of -9.29%.
For `CCc1ccc2c(c1)C1(NN=C(c3ccccc3)S1)C(=O)N2` (stereo unspecified), the inhibition was 41.4% (active).
In the case of `CCOc1cc(-c2cc(-c3ccc(NC(C)=O)cc3)nc(N)c2C#N)ccc1O`, the inhibition is reported as -6.1%.
Work on `FC(F)(F)C1CCCN(c2nsc3ccccc23)C1` (stereo unspecified) yielded an inhibition of 2.15%.
`Cc1no[n+]([O-])c1COc1ccccc1/C=C1\NC(=S)NC1=O` showed an inhibition of -3.3%.
In the case of `CC1CCC(NC(=O)C2c3ccccc3C(=O)N2Cc2ccc3c(c2)OCO3)CC1` (stereo unspecified), the inhibition is reported as 0.084%.
For `O=C1c2ccccc2C(=O)N1CC1c2ccccc2CCN1S(=O)(=O)c1ccccc1` (stereo unspecified), the inhibition was 40.3% (active).
Work on `COc1ccc(N2CC(C(=O)NCCS(=O)(=O)N3CCN(c4ccccc4)CC3)CC2=O)cc1` (stereo unspecified) yielded an inhibition of -13.2%.
For `CSCCC(NC(=O)COc1ccccc1)C(=O)OCCOc1ccc(F)cc1` (stereo unspecified), the inhibition was -0.639%.
In the case of `O=C(NCc1ccccc1)C1CCCN(c2nc3ccsc3c(=O)s2)C1` (stereo unspecified), the inhibition is reported as -2.48%.
With `O=C(Nc1ccccc1Cl)/C(Cl)=C(\Cl)S(=O)c1ccccc1` (stereo unspecified) the inhibition was 86.7% (active).
In the case of `COC(=O)c1ccc(-n2cnc3ccccc32)nc1`, the inhibition is reported as 10.4%.
With `COC(=O)[C@@H]1CC[C@H](C)[C@@H](c2ccc(C)cc2)N1C(=O)c1ccc(/C=N/O[C@H](C)c2cn([C@@H]3COC[C@H]3O)nn2)cc1` the inhibition was -0.068%.
In the case of `N#C/C(=C\c1cccnc1)C(=O)Nc1ccc(SC(F)F)cc1`, the inhibition is reported as 45.6% (active).
`Fc1ccccc1N=C1Nc2cccc3cccc1c23` gave an inhibition of 5.3%.
For `O=C(NC(Nc1nc2ccc([N+](=O)[O-])cc2s1)(C(F)(F)F)C(F)(F)F)c1ccccc1`, the inhibition was 76.9% (active).
With `Oc1ccc(-c2cccc(-c3ccc(O)cc3)c2)cc1` the inhibition was -32.3%.
For `Cn1nccc1/C=N\NC(=O)c1ccc(Cl)cc1`, the inhibition was -2.29%.
Work on `COc1ccccc1N1CCN(S(=O)(=O)c2ccc3c(c2)NC(=O)CS3)CC1` yielded an inhibition of 12.3%.
Compound `Cc1ccc(C(=O)Nc2ccc(NC(=O)c3cccs3)cc2)c(C)c1` has an inhibition of -11.8%.
Compound `CCN(c1ccccc1)S(=O)(=O)c1ccc(N)cc1` has an inhibition of 8.8%.
`CC(C)(C)n1ncc2c(=O)n(Cc3c(Cl)cccc3Br)cnc21` gave an inhibition of 5.55%.
For `Cc1cccc(NC(=S)Nc2ccc(Cl)c(Cl)c2)c1`, the inhibition was 24.3%.
`COc1ccc(C2=NS(=O)(=O)N(C)C(C(=O)NC(C)c3ccccc3)=C2)cc1` (stereo unspecified) showed an inhibition of -4.03%.
Compound `COc1ccc(Cl)cc1N(CC(=O)N1CCCCC1)S(C)(=O)=O` has an inhibition of 1.46%.
For `Cc1cc(Nc2ccccc2)n(C(=O)c2ccc(N)cc2)n1`, the inhibition was 57.7% (active).
Work on `Cc1ccc(N2C(=O)CC(NCc3ccc4c(c3)OCO4)C2=O)cc1Cl` (stereo unspecified) yielded an inhibition of 9.87%.
`O=C(COc1ccccc1)Nc1nonc1NC(=O)COc1ccccc1` showed an inhibition of 7.03%.
`Cc1cc(C)nc(NS(=O)(=O)c2ccc(N/C=C\C(=O)c3cccs3)cc2)n1` gave an inhibition of -1.27%.
With `COc1ccc(OC)c2sc(NC(=O)C3COc4ccccc4O3)nc12` (stereo unspecified) the inhibition was 43.3% (active).
Compound `CCSc1ncnc2c(C#N)c3n(c12)CCCCC3` has an inhibition of -29.8%.
For `COc1ccc(-c2cc3n(n2)CCc2nc4ccccc4n2-3)cc1`, the inhibition was 17.5%.
Compound `COc1ccc(CN2CCC(n3nccc3NC(=O)CCCc3ccccc3)CC2)cc1C` has an inhibition of 4.88%.
With `O=C(NCc1ccc2c(c1)OCO2)c1c(O)nc2sccn2c1=O` the inhibition was 45% (active).
`C=CCn1c(Cn2nnc3ccccc32)nnc1SCC(=O)N/N=C/c1cc(Br)cc(OC)c1O` showed an inhibition of -12.4%.
`O=C1Cc2cc(S(=O)(=O)Nc3cccc(F)c3)ccc2N1` showed an inhibition of -1.95%.
`COC(C[C@H](O)CC(=O)[C@@H](C)OCc1ccccc1)OC` gave an inhibition of 8.38%.
For `Cc1ccc(NC(=O)c2cccs2)cc1S(=O)(=O)N(C)C`, the inhibition was 46.1% (active).
In the case of `CCn1nnc(NC(=O)c2cc(Cl)c(OC)c(Cl)c2)n1`, the inhibition is reported as -27.2%.
In the case of `S=c1[nH]nc2c3c4c(sc3ncn12)CCCC4`, the inhibition is reported as 29.6%.
`CC(=O)Nc1ccc(C(=O)N(C2=NC(C)CS2)c2ccc(Cl)cc2)cc1` (stereo unspecified) gave an inhibition of 20.1%.
`Cc1ccc(C(=O)O/N=C(\N)c2ccccn2)cc1Cl` showed an inhibition of 28.2%.
With `COc1nc(Oc2ccc(=O)n(C)n2)nc(N(C)C)n1` the inhibition was -5.67%.
In the case of `Fc1ccc(/C=N/n2c(COc3ccccc3)n[nH]c2=S)cc1`, the inhibition is reported as 40.9% (active).
For `O=C(NC1(C(F)(F)F)NC(=O)N(C2CCCCC2)C1=O)c1ccco1` (stereo unspecified), the inhibition was -5.03%.
`CCCS(=O)(=O)N1CCN=C1SCc1cccc(F)c1` showed an inhibition of -11.5%.
In the case of `CC(C)(C)OC(=O)C[C@@H]1C/C=C\C[C@@H](CC(=O)NCCO)C(=O)N[C@H](Cc2c[nH]c3ccccc23)COC1=O`, the inhibition is reported as -3.29%.
Compound `Cc1c(CC(=O)N2CCN(C(=O)C3COc4ccccc4O3)CC2)c(=O)oc2c(O)c(O)ccc12` (stereo unspecified) has an inhibition of 14.5%.
